Lmaj promast = Leishmania major promastigote growth inhibition, primary screen; Leishmania major promastigotes, resazurin fluorescence viability; inhibition, % at 10 µM; hit rate 9% among 200,000; AID 1063, 2008; in the data active = inhibition above about 50%;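 also: promastigotes grown with compound for 44 hours at 28 °C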
Autophagy HCS = autophagy modulators in MEF cells, primary screen, imaging, high-content, MEF GFP-LC3. calls only at 10 µM (by protocol). hit rate 0.98% among 190,000. AID 463193, 2010. MEF GFP-LC3 puncta imaging; test concentration mostly 10 µM;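 active = percentage of spot-positive cells more than 3 SD above its plate mean, without a fluorescence outlier flag or 80% toxicity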;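 also: spot-positive cell cutoff set from DMSO-treated cells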
INS promoter inh = inhibitors of insulin promoter-driven GFP, primary screen, imaging, TRM-6 cells (human fetal islet line), eGFP reporter, cell count; reporter expression induced with tamoxifen; hit rate 0.9% among 130,000; inhibition, % at 2 µM;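 active = inhibition above the mean plus 3 SD, with well images judged a real hit on visual review, cut at about 60% in these data, passing the limit was not always enough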
HCT116 PTEN-null = growth suppression of PTEN-null HCT116, primary screen, cell-based, CellTiter-Glo | hit rate 1.2% among 140,000 | HCT116 PTEN-null viability, 60 h; active compounds read low | AID 827, 2007 | viability, % at 10 µM;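 active = viability at or below a set limit, 4 SD under the median of all tested compounds, cut at about 3.7% in these data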;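 also: PTEN knockout HCT116 line with beta catenin targeted HCT116 as companion control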
bCat KO growth = primary screen for growth suppressors in beta-catenin knockout HCT116 cells (colon tumor, human); HCT116 beta-catenin knockout viability, CellTiter-Glo, 60 h; active compounds read low; viability, % at 10 µM; hit rate 1.5% among 140,000; AID 818, 2007;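 active = viability at or under a set limit, the compound median less 4 SD, cut at about 6% in these data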;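 also: 0% = Hyamine 1622 control at 20 µM and 100% = untreated cell control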
Insulin prom up = insulin promoter activators in MIN6 cells, imaging, high-content screening, mouse beta cells; z-score at 5 µM; hit rate 0.3% among 190,000; MIN6 insulin promoter-GFP reporter; active compounds read high;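 active = z-score above 3 at 5 µM with at least 500 cells counted in the well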
Active calls of the source: *; i = inactive; · = no result given; + = active, no number. Only some compounds are listed: those with a hit (about 9.6% of all), similar ones and a draw of the others.

SMILES	Lmaj promast	Autophagy HCS	INS promoter inh	HCT116 PTEN-null	bCat KO growth	Insulin prom up
Clc1ccc(-n2nnnc2Sc2ncnc3sccc23)cc1	25	+	68	·	·	·
CC(C)(C)NC(=O)C(c1c[nH]c2ccccc12)N(C(=O)Cn1nnc(-c2ccc(Cl)cc2)n1)c1ccccc1F (centres undefined)	51*	i	11	54	63	0.26
CC1=NN(c2nc(-c3ccc(C)cc3)cs2)C(=O)C1N=Nc1ccccc1O (centres undefined)	99*	i	-64	·	·	0.95
CCOC(=O)c1c(C)[nH]c(C)c1C(=O)COC(=O)c1cc2ccccc2cc1O	5	i	·	69	76	-0.83
COc1ccc(C2=Nn3c(nnc3-c3ccccc3)SC2)cc1OC	1	i	3	94	87	-0.59
CCOC(=O)/C(C#N)=C/c1cc2ccccc2nc1N1CCCCC1	88*	i	·	·	·	·
COc1ccc(OCCOCCN2CCc3ccccc3C2)cc1	93*	i	-22	94	92	-1.9
CN1CCN(CCCNC(=O)c2cc3c(-c4ccc(Cl)cc4)nn(C)c3s2)CC1	100*	+	·	1.7*	1.5*	-1.3
Oc1ccc(N=Nc2cccc(C(F)(F)F)c2)cc1C=Nc1ccc(N2CCOCC2)cc1	91*	i	-21	4	4.1*	0.34
CN(c1ccccc1)S(=O)(=O)c1cccc(NC(=O)Nc2ccc(Cl)cc2C#N)c1	10	i	20	69	72	·
Cc1cccc(-c2cc3nc4c(c(N5CCOCC5)n3n2)CCCC4)c1	57*	i	-33	53	63	-0.43
COC(=O)C1(O)CC(C(C)C)=NN1C(=O)c1ccccc1 (centres undefined)	-4	i	42	95	106	-0.02
COc1ccc(C(=O)NNC2=Nc3cccc4cccc2c34)cc1	12	+	-40	·	·	-0.15
CC(=O)c1ccc(NC(=O)C(=O)c2cn(CC(=O)N3CCCCC3)c3ccccc23)cc1	-1	i	·	97	88	-0.33
CN1C(=S)N(c2cccnc2)C(=O)/C1=C\c1ccc(C(C)(C)C)cc1	96*	i	-8	·	·	-0.26
COc1cc(CNC(C)(C)C)cc(Br)c1OCc1cccs1	86*	i	·	72	64	-0.21
Nn1c(SCC(=O)Nc2ccc(F)cc2F)nnc1-c1cccnc1	-3	i	-21	98	98	0.52
CC(=O)c1cccc(CN2CCC(CO)(CCCc3ccccc3)CC2)c1	79*	i	·	·	·	1.3
CCOC(=O)Cn1nc(-c2ccc(Cl)cc2)cc1N	55*	i	-25	84	76	1.4
Cc1ccc(C)c(N(C(=O)c2nsc(Cl)c2Cl)C(C(=O)NC2CCCC2)c2ccc(O)cc2)c1 (centres undefined)	42	i	-19	53	49	·
CCN(C(=O)CSc1nc2cc(Cl)ccc2c(=O)n1Cc1ccco1)C1CCS(=O)(=O)C1 (centres undefined)	20	i	·	·	·	-0.91
CC1CCN(CCNC(=S)Nc2ccc(Cl)cc2)CC1	66*	i	·	·	·	-0.21
COc1cc(C=O)c(Br)cc1OCC(=O)NCCc1ccccc1	4	i	-195	·	·	0.19
O=C(Nc1nc2ccc(F)cc2s1)c1cccc(S(=O)(=O)N2CCc3ccccc32)c1	5	i	3	75	74	-0.22
COc1cccc(-c2csc(N3CCN(C(=S)Nc4ccccc4Cl)CC3)n2)c1	100*	i	·	81	70	-1.3
SMILES	Lmaj promast	Autophagy HCS	INS promoter inh	HCT116 PTEN-null	bCat KO growth	Insulin prom up
O=C(NC(=S)NCCCN1CCOCC1)c1cccc2ccccc12	78*	i	-33	·	·	0.64
O=C1N=c2ccccc2=C1c1c(O)n(-c2cccc(F)c2)[nH]c1=O	61*	i	-1	95	94	0.36
CC1CC(C)CN(CCCSc2ccccc2)C1 (centres undefined)	92*	i	-49	86	87	-0.16
CCN(CC)CCCN(C(=O)c1ccco1)c1nc(-c2ccc(C)cc2)cs1	72*	i	·	·	·	-1.6
COc1cc2c(cc1NC(=S)NC(=O)/C=C/c1ccco1)oc1ccccc12	48	i	12	41	47	0.06
CCC(C)NC(=S)Nc1ccccc1 (centres undefined)	·	·	·	·	·	-0.02
Clc1ccc(-c2ccc(-c3nn4c(-c5ccco5)nnc4s3)o2)cc1	-3	i	16	·	·	·
COC(=O)c1cc2c(ccn2-c2ccc(F)cc2)n1Cc1ccc(OC)cc1	99*	i	30	77	74	0.14
COc1cccc(C(=O)/C=C/c2ccc(OCC#N)c(OC)c2)c1	100*	i	43	2.5*	3.6*	-0.23
CCCN1CCN(C(=S)Nc2ccc3nc(N4CCN(CC)CC4)cc(C)c3c2)CC1	37	i	·	·	·	0.38
COc1ccc2nc(N/C(N)=N/C(=S)Nc3c(C)cccc3C)nc(C)c2c1	29	+	·	·	·	-0.21
CC(=O)C1=C(C)NC(SCC(=O)c2ccc(Cl)cc2)=C(C#N)C1c1ccco1 (centres undefined)	83*	+	-71	49	55	1.1
COc1cc(/C=C(/C#N)c2nc3ccccc3[nH]2)ccc1OCC(=O)Nc1ccccc1C	-8	i	·	19	26	-0.43
Cc1ccc2nc(-c3cccnc3)c(Nc3ccccc3C)n2c1	24	i	-132	·	·	-0.95
CC(C)NC(=O)c1sc2nc(-c3cccs3)cc(-c3cccs3)c2c1N	3	+	43	101	95	0.46
COc1cc(S(=O)(=O)Nc2cccc(C)c2)ccc1N=Cc1c(C)[nH]n(-c2ccccc2)c1=O	57*	i	-30	24	20	0.66
Cn1c(O)c(/C=N/Nc2ccccc2)c(=O)n(C)c1=O	86*	i	-55	·	·	-0.29
CCN(CC)CCCOc1ccc(C)cc1Br	94*	i	·	72	76	2.3
Cc1ccc(-c2cc(-c3ccccc3)c(C#N)c(Br)n2)cc1	-11	i	·	51	60	-0.48
Cc1ccc(-n2ncc(Br)c(Br)c2=O)cc1	100*	+	-400	·	·	-5
CC1(C)Cc2c(sc(NC(=O)Cc3ccccc3)c2C#N)CO1	·	·	·	·	·	1.1
Cc1cc(N2CCN(S(=O)(=O)c3ccc4ccccc4c3)CC2)n2ncnc2n1	9	+	·	·	·	-0.08
O=C(COC(=O)c1cc[n+]([O-])cc1)Nc1ccc([N+](=O)[O-])cc1	-6	i	17	·	·	-1.2
CCCCOC(=O)C(NC(=O)c1ccccc1)=C(C)C	-3	i	14	93	97	0.84
COc1ccc(C(=O)NC(=S)NCCc2ccccc2)cc1	7	i	·	·	·	-0.29
COC(CC(=O)NNC(=S)Nc1ccccc1)OC	-3	i	38	·	·	-0.13
O=C(CSc1nc(C2CCCCC2)nc2ccccc12)NCc1ccco1	14	i	·	·	·	0.62
COC(=O)c1ccc(C(NC(=O)c2cccnc2)NC(=O)c2cccnc2)cc1	-3	+	·	·	·	-0.49

Assay outcomes (PubChem)
